Source: PubChem
Furin inhibitor – human furin inhibitors, primary screen, biochemical, fluorescence intensity. purified furin, fluorogenic substrate cleavage. inhibition, % at 20 µM or 30 µM. 220,000 tested, 0.061% active; in the data active = inhibition above about 25%
Target sequence (P09958 108-714 limits assumed): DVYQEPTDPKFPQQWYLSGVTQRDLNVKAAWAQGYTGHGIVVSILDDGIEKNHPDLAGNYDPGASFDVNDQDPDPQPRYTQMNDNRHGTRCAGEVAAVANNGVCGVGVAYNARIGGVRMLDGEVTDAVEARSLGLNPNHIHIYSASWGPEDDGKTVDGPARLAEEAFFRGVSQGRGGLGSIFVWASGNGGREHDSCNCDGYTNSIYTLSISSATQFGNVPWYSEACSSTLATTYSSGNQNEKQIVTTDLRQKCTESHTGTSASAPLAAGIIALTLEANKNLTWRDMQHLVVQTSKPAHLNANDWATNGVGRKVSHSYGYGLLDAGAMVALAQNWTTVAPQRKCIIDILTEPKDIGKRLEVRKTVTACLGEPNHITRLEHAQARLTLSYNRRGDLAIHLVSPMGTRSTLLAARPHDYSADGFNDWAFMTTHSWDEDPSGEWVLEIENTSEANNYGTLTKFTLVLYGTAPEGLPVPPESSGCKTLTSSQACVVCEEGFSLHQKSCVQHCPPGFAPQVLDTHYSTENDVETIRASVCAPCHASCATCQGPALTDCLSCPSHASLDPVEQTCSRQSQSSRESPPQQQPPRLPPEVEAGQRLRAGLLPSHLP
HSV augment – enhancers of HSV replication in host cells, fold increase, host cell viability | 220,000 tested, 0.005% active | AID 1956, 2009 | maximum fold increase | HSV replication augmentation in cells; in the data active = maximum fold increase above about 1.5; inconclusive = no clear call, values can overlap the other calls; tested in PC3 cells
EP2 antag – human EP2 receptor antagonists, primary screen, TR-FRET cAMP, C6 glioma cells | C6 glioma cells expressing human EP2; cells stimulated with saturating PGE2 | inhibition, % at 25 µM | 260,000 tested, 0.52% active;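 active = percent inhibition above 40 after rounding to a whole number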;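 also: rat C6 glioma host cells with rolipram phosphodiesterase inhibitor present; the protocol text gives 20 µM as final concentration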
Wee1 stabilizer – Wee1 degradation inhibitors, primary screen, cell-based, HeLa, Wee1K328M-luciferase, luminescence; HeLa Luc-Wee1K328M stability; 100% = proteasome inhibitor MG132 effect; reporter increase, % at 5 µM; 220,000 tested, 1.2% active; Wee1-like protein kinase (Homo sapiens), P30291; AID 1321, 2008;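 active = activation above the mean of all tested compounds plus 3 SD, set per screening run, cut at about 8.8% in these data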;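 also: cells exposed to compound for 20 h before luminescence read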
p47phox inh – p47phox/p22phox peptide binding inhibitors, primary screen, biochemical, uHTS, NADPH oxidase regulatory subunit | fluorescence polarization, 2 h | inhibition, % at 24.7 µM | 220,000 tested, 0.53% active | AID 1274, 2008;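 active = inhibition above about 30%, limit read from the data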
EP2 modulator – EP2 receptor modulators, cAMP readout, primary screen, cell-based, HTRF cAMP, PGE2 stimulation | induction, % at 25 µM | 260,000 tested, 0.83% active | Prostaglandin E2 receptor EP2 subtype (Homo sapiens), P43116 | EP2-expressing cells, cAMP HTRF FRET, PGE2 co-stimulation;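 active = compounds whose cAMP rise, as percent of the full-agonist control response, exceeds 60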;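 also: rat C6 glioma line stably carrying human EP2 under a CMV promoter; the protocol text gives 20 µM as final concentration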
Each line names hits and unclear results; the compound was inactive in the other large screens; ! = a repeat was not active. Shown are actives, neighbours in structure and some others; about 2.8% of the full set was active somewhere.

O=C(NCc1ccccc1)C1CCCN1S(=O)(=O)c1cccc2cccnc12 (centres undefined)	p47phox inh 47
OC(CN1CCC(O)(c2ccccc2F)CC1)c1ccc2c(c1)OCCO2 (centres undefined)	none (no result: Furin inhibitor, HSV augment, Wee1 stabilizer, p47phox inh)
O=C(Nc1ccc(N2CCCC2)cc1)c1ccc2c(c1)OCCO2	none (no result: Furin inhibitor, HSV augment, Wee1 stabilizer, p47phox inh)
CCOc1ccc2[nH]c3c(c2c1)CN(C(=O)c1ccnn1C(C)C)CC3	none (no result: Furin inhibitor, HSV augment, Wee1 stabilizer, p47phox inh)
Cn1cccc1/C=C(\C#N)c1ccccc1	none (no result: HSV augment)
Clc1ccc(-c2ncc3ccccn23)cc1	none
CCc1ccc2[nH]c(=O)c(C(c3nnnn3Cc3ccccc3)N3CCCc4ccccc43)cc2c1 (centres undefined)	EP2 modulator 66 (no result: Furin inhibitor, HSV augment, Wee1 stabilizer, p47phox inh)
O=C(Cc1ccccc1)N(c1ccc(F)cc1)C1C=CS(=O)(=O)C1 (centres undefined)	none
COc1ccc(-c2c(C)nn3c(N(C)CCO)cc(C)nc23)cc1	none (no result: Furin inhibitor, HSV augment, EP2 antag, Wee1 stabilizer, p47phox inh)
c1ccc2c(c1)nc(N1CCCCC1)c1ccccc12	EP2 modulator 68
Nc1ccc(NC(=O)c2ccncc2)cc1	none (no result: Furin inhibitor, HSV augment, Wee1 stabilizer, p47phox inh)
CCOC(=O)c1ccc(COC(=O)CCc2nc3ccccc3[nH]c2=O)cc1	none (no result: Furin inhibitor, HSV augment, Wee1 stabilizer, p47phox inh)
CCN1CCN(C(c2cc3cc(C)ccc3[nH]c2=O)c2nnnn2Cc2ccccc2)CC1 (centres undefined)	none (no result: Furin inhibitor, HSV augment, Wee1 stabilizer, p47phox inh)
CC1CCC2(CC1)NC(=O)N(CC(=O)N1CCN(S(=O)(=O)c3ccccc3)CC1)C2=O (centres undefined)	Wee1 stabilizer 9.7
Cc1cc(C)nc(SCc2nnc(SC(C)C(=O)Nc3ccccc3C)n2C)n1 (centres undefined)	none (no result: Furin inhibitor, HSV augment, Wee1 stabilizer, p47phox inh)
COC(=O)c1cc([N+](=O)[O-])c(-n2ccnc2)c([N+](=O)[O-])c1	EP2 modulator 62.7
C=CCNc1nc(Nc2ccc(OC)cc2)nc(OCC)n1	EP2 modulator 62!
O=C(COc1ccccc1Cl)N1CCOCC1	none (no result: Furin inhibitor, HSV augment, Wee1 stabilizer, p47phox inh)
C/C=C/C(=O)N1c2ccccc2C(C)=CC1(C)C	EP2 modulator 61.3!
COC(=O)c1[nH]c2ccccc2c1NC(=O)CN1CCC(C(N)=O)(N2CCCCC2)CC1	Furin inhibitor 28
O=c1[nH]c(=S)[nH]c(-c2ccccc2)c1Cc1c(O)ccc2ccccc12	EP2 antag 46 (no result: Furin inhibitor, HSV augment, Wee1 stabilizer, p47phox inh)
CCN1CCN(C2=CC3=CC(=C(C#N)C#N)CCC3CC2)CC1 (centres undefined)	Furin inhibitor 28, HSV augment inconclusive
Cc1nn(-c2cc(C)c3ccccc3n2)c2c1CCC2	EP2 modulator 63.8
CC1c2ccsc2CCN1Cc1ccc(N2CCCC2=O)cc1 (centres undefined)	none (no result: Furin inhibitor, HSV augment, Wee1 stabilizer, p47phox inh)
COc1nc(C)nc(C)c1Oc1ccc(Cl)cc1Cl	EP2 modulator 65
COC(=O)c1c(NC(=O)c2ccc(OC)c(OC)c2)sc(C(=O)Nc2cccc(C)c2)c1C	none (no result: Furin inhibitor, HSV augment, Wee1 stabilizer, p47phox inh)
CCC(C)Oc1nc(C)cc(C)c1S(=O)(=O)c1ccccc1C (centres undefined)	EP2 modulator 64
Cc1ccc(SCCNC(=O)c2ccc(CN3CCOCC3)cc2)cc1	none
COc1ccccc1NC(=O)c1sc(NC(=O)COc2ccccc2)c(C#N)c1C	EP2 modulator 65.6 (no result: Furin inhibitor, HSV augment, Wee1 stabilizer, p47phox inh)
Cc1c(CCOC(=O)CC23CC4CC(CC(C4)C2)C3)sc[n+]1CC(=O)c1ccccc1	none
COc1ccc(OC)c(C(=O)Cn2cnc3c(cnn3-c3ccccc3Cl)c2=O)c1	none (no result: Furin inhibitor, HSV augment, Wee1 stabilizer, p47phox inh)
N=C(N)S[C@@H]1c2ccccc2-c2cc([N+](=O)[O-])ccc21	EP2 antag 48 (no result: Furin inhibitor, HSV augment, Wee1 stabilizer, p47phox inh)
CCc1ccccc1-n1c(SCC(=O)NC2CCCC2)nnc1-c1ccccn1	none (no result: Furin inhibitor, HSV augment, Wee1 stabilizer, p47phox inh)
CCOc1ccc(NC(c2ccccn2)c2oc(CO)cc(=O)c2O)cc1 (centres undefined)	p47phox inh 48
Cc1c(CCOC(=O)C23CC4(C)CC(C)(CC(C)(C4)C2)C3)sc[n+]1CC(=O)c1ccccc1	p47phox inh 33
COc1ccc(/C=C/CN2CCCC(C(=O)c3ccc(OC)c(F)c3)C2)cc1 (centres undefined)	Wee1 stabilizer 9.1
CCC(c1nnnn1C(C)(C)CC)N(Cc1cc2cc(C)c(C)cc2[nH]c1=O)C1CCCCC1 (centres undefined)	none (no result: Furin inhibitor, HSV augment, Wee1 stabilizer, p47phox inh)
CCOC(=O)N1CCN(C(=O)CSCC(=O)Nc2nc(-c3ccc(-c4ccccc4)cc3)cs2)CC1	p47phox inh 61.8
CCNC(=S)N1CCn2cccc2C1c1ccc(F)cc1 (centres undefined)	p47phox inh 40
Cn1c(=O)c2c(nc(Sc3ncnn3CC(=O)NC(C)(C)C)n2C)n(C)c1=O	Wee1 stabilizer 10.2
c1ccc(-c2cn(-c3ccccc3)c3[n+]2CCS3)cc1	none
COc1ccc(/C(O)=C2/C(=O)C(=O)N(C)C2c2ccc(Cl)cc2)cc1OC (centres undefined)	none (no result: Furin inhibitor, HSV augment, Wee1 stabilizer, p47phox inh)
CCOc1ccc(N/C=C/C(=O)c2ccc(C)cc2)c([N+](=O)[O-])c1	p47phox inh 36.8
CCOc1ccccc1NC(=O)c1sc(NC(=O)c2cccc(F)c2)c(C(=O)OC)c1C	none (no result: Furin inhibitor, HSV augment, Wee1 stabilizer, p47phox inh)
CC1CCCCN1CC(=O)Nc1ccccc1Sc1ccccc1 (centres undefined)	EP2 modulator 62
c1ccc2c(c1)nnn2-c1ncnc2sc3c(c12)CCCC3	none
COc1ccc(-c2cn(-c3ccccc3)c3[n+]2CCS3)cc1	Wee1 stabilizer 10.6!
CN(C)c1oc(-c2cccs2)nc1C#N	none (no result: HSV augment, EP2 antag)
O=C(c1cccs1)N1CCc2c([nH]c3ccccc23)C1c1ccc(Cl)cc1 (centres undefined)	p47phox inh 31
Oc1c(Cl)cc(CN(Cc2cc(Cl)c(O)c(Cl)c2)C2CCCCC2)cc1Cl	EP2 antag 44 (no result: Furin inhibitor, HSV augment, Wee1 stabilizer, p47phox inh)
COc1cccc(N2CCN(c3ncnc4c3[nH]c3ccc(F)cc34)CC2C)c1 (centres undefined)	EP2 antag 98.9
CCN1CCN(C(=O)C2CC(c3ccc(Cl)cc3)=NO2)CC1 (centres undefined)	none (no result: Furin inhibitor, HSV augment, Wee1 stabilizer, p47phox inh)
O=C(Nc1ccon1)c1cccc(S(=O)(=O)N2CCCCCC2)c1	none
O=C(NCCCN1CCOCC1)C1CC(c2ccccc2O)=NO1 (centres undefined)	none (no result: Furin inhibitor, HSV augment, Wee1 stabilizer, p47phox inh)
COc1ccc(-c2nnc(SCC(=O)Nc3ccc(OC)cc3OC)n2C)cc1	none (no result: Furin inhibitor, HSV augment, Wee1 stabilizer, p47phox inh)
O=c1oc2ccccc2c2c1nnn2C1CCN(Cc2ccccc2)CC1	EP2 antag 74 (no result: Furin inhibitor, HSV augment, Wee1 stabilizer, p47phox inh)
Cn1cccc1/C=C1\SC(=S)N(NC(=O)c2ccccc2)C1=O	Wee1 stabilizer 9.0
Cc1nc(-n2nnc3ccccc32)c2c3c(sc2n1)CCCC3	EP2 modulator 61
CCCC(c1cc(C(C)(C)C)c(O)cc1C)c1cc(C(C)(C)C)c(O)cc1C	EP2 antag 63.8 (no result: Furin inhibitor, HSV augment, Wee1 stabilizer, p47phox inh)
O=C(Oc1ccc2c(c1)OCO2)c1cccc(S(=O)(=O)N2CCCC2)c1	none (no result: Furin inhibitor, HSV augment, Wee1 stabilizer, p47phox inh)
Cc1cc(C)nc(N2CCCC(C(=O)NC3CCC(C)CC3)C2)n1 (centres undefined)	none (no result: Furin inhibitor, HSV augment, Wee1 stabilizer, p47phox inh)
Cc1ccc(C(C)C)c(OCC(=O)NN=C2CCCC2)c1	none
Cc1cc(C)nc(NS(=O)(=O)c2ccc(NC(=O)CSc3nc(-c4ccccc4)c(C#N)c(=O)[nH]3)cc2)n1	EP2 modulator 62
c1coc(C2OCC3(CO2)COC(c2ccco2)OC3)c1 (centres undefined)	EP2 antag 54.2
c1ccc2cc(-c3cc(-c4cc(-c5ccc6ccccc6c5)on4)no3)ccc2c1	EP2 antag 45 (no result: Furin inhibitor, HSV augment, Wee1 stabilizer, p47phox inh)
